In all, about 340,000 compounds went through this assay and about 3,300 (0.97%) were called active. For the sample, actives were picked, then their nearest neighbours and some compounds at random. A number with no mark means an inactive call.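 The calls were made as follows: active = inhibition above the mean over all tested compounds plus 3 SD (cut at about 30% in these data); inactive = the rest.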

For the test, the target named is Platelet-activating factor acetylhydrolase 2, cytoplasmic (Homo sapiens) (UniProt Q99487). As to the kind of experiment: PAFAH2 enzyme inhibitors, primary screen, biochemical, fluorescence polarization, human (AID 492956).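 Also: inhibitors block probe labeling of enzyme so polarization drops; 0% = enzyme with DMSO and 100% = wells lacking PAFAH2 protein.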 The settings on record: recombinant PAFAH2, FP-rhodamine activity probe, at 3.39 µM, hits give high values. In general terms: In fluorescence polarisation assays a small probe gives low polarisation when free and higher when bound to something large.
In general, inhibition refers to the relative decrease from the control value, in per cent. `CC1=NN(c2ccc(Cl)c(C(=O)O)c2)C(=O)/C1=C/c1ccc(-c2ccccc2[N+](=O)[O-])o1`: the inhibition is 36.5% (active).

Turning to `O=C(Nc1nnc(SCc2c(Cl)cccc2Cl)s1)c1cccc([N+](=O)[O-])c1`, the inhibition was 57.2% (active).

Turning to `CCc1ccc(C(=O)OCC(=O)NCC(F)(F)F)cc1`, the inhibition was 73.5% (active).

On to `C[C@H](NC(=O)c1ccccc1Cl)C(=O)OCC(=O)N1CCN(c2ccccc2)CC1`, for which the inhibition was -2.12%.

As to `CN(C(=O)c1c(Cl)cnn1C)C12CC3CC(CC(C3)C1)C2`, the inhibition is 1.24%.

On to `COc1ccc(NC(=O)CCCC(=O)c2ccccc2)cc1`, for which the inhibition is -4.3%.

Turning to `Cc1c2cn[nH]c(=O)c2c(C)n1Cc1ccc(F)cc1`, the inhibition was -4.15%.

In the case of `Cc1cc(C(=O)NNC(=O)CCC2CCCCC2)c(C)o1`, the inhibition was 4.96%.

Take `O=C(COC(=O)c1ccc2ncsc2c1)Nc1ccc(Cl)cc1`: the inhibition was 81.4% (active).

Take `Cc1cnc(NC(=O)C2CCCC2)s1`: the inhibition was 1.44%.

For `CCN(CC)CCCC(C)n1c2nc(=O)[nH]c(=O)c-2nc2cc(Cl)ccc21` (stereo not given), the inhibition is 38.8% (active).

Regarding `CCC(C)NC(=O)C1CCCN(C(=O)NC2CCCCC2)C1` (stereo not given), the inhibition is 10.5%.

On to `C=CCN(CC=C)C(=O)COC(=O)c1n[nH]c2ccccc12`, for which the inhibition was 3.36%.

With `CCCOc1ccc(NC(=O)CC2C(=O)N(C)C(=S)N2Cc2ccc3c(c2)OCO3)cc1` (stereo not given), the inhibition is -2.75%.

`COc1cc(C2C(C(=O)c3sc(C)nc3C)=C(O)C(=O)N2CCN(C)C)cc(OC)c1OC` (stereo not given): the inhibition was 2.01%.

For the compound `O=C(NNC(=O)c1ccccc1O)c1ccccc1O`, the inhibition was 39% (active).

`CCN(C(=O)COC(=O)c1cc(NS(=O)(=O)c2ccc(Cl)c([N+](=O)[O-])c2)ccc1O)C1CCCCC1`: the inhibition is 14.6%.

In the case of `Cc1ccc2nc(COc3ccc(N(C)S(=O)(=O)c4ccccc4)cc3)cc(=O)n2c1`, the inhibition is 8.78%.

On to `Cc1cccc(C)c1NC(=O)CN1C(=O)C(C)Oc2ccccc21` (stereo not given), for which the inhibition was 4.2%.

As to `O=C1C2C3C=CC(C3)C2C(=O)N1c1ncc([N+](=O)[O-])s1` (stereo not given), the inhibition is 3.52%.

`O=C(O)Cc1csc(NC(=O)CSc2nnnn2-c2ccc(O)cc2)n1`: the inhibition is 1.29%.

`COc1ccc(N(C(=O)c2cccnc2)S(=O)(=O)c2ccc(OC)c(OC)c2)cc1`: the inhibition was -3.27%.

With `Cc1ccc(CNC(=O)COC(=O)C2CCC2)cc1`, the inhibition is 3.66%.

Turning to `Cc1c(Br)cc(C(=O)N2CCCCCC2)c(C)c1C`, the inhibition is 1.14%.

On to `COc1ccccc1OCCCC(=O)Nc1ccc2c(c1)OCCO2`, for which the inhibition was -0.62%.

`COc1ccc(C(=O)NCC(=O)N/N=C/c2cccnc2)cc1`: the inhibition is -1.33%.

Turning to `CCS(=O)(=O)c1ccc(O)c(NC(=O)COc2ccc(Cl)cc2)c1`, the inhibition was 75.6% (active).

As for `COc1cc2c(cc1O)C(SC)=NC(C)(C)C2`, the inhibition was 4.6%.

Regarding `COc1cc(C(=O)OCC(=O)NC23CC4CC(CC(C4)C2)C3)cc(OC)c1OC`, the inhibition is 77.8% (active).

Regarding `CCOC(=O)C1CCCN(Cc2nc(N)nc(Nc3ccc(C)cc3)n2)C1` (stereo not given), the inhibition is 3.45%.

As to `O=C(COC(=O)c1ccccc1C(=O)c1ccccc1)c1ccco1`, the inhibition is 43% (active).

For the compound `O=C1C=C(NS(=O)(=O)c2ccccc2)C(=O)c2ccccc21`, the inhibition was 5.32%.

`O=C(OCC(=O)N1CCN(C(=O)c2ccco2)CC1)c1ccccc1Cc1ccccc1`: the inhibition was 10.9%.

In the case of `Cc1cc(=O)oc2c(C)c(OC(C)C(=O)NC3CCN(Cc4ccccc4)CC3)ccc12` (stereo not given), the inhibition was 1.42%.

As to `CCOC(=O)c1cccc(NC(=O)CCn2nnc3ccccc32)c1`, the inhibition is -12.2%.

(Values after PubChem BioAssay AID492956 (The Scripps Research Institute Molecular Screening Center, 2010).)
